Shiga toxin inh = inhibitors of Shiga toxin in Vero cells. Vero cells, Shiga toxin protein synthesis inhibition reporter. inhibition, % at 38.7 µM. 9.2% of 290,000 active. AID 2315; in the data active means inhibition mostly above about 28%, no sharp cut-off; inactive means mostly below about 43%
Pf growth 48h = inhibits P. falciparum growth in the first generation, 48 h; P. falciparum luciferase growth in erythrocytes, 48 h; Potency, µM (top dose mostly 28.7 µM), hits mostly inhibitors; 5.9% of 310,000 active; active means well fitted inhibition curve with a large enough effect; inconclusive means small, poorly fitted or top-dose-only effect, or another doubt; inactive means no such curve, though single readings can be large or run the other way
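In quantitative HTS format, infected erythrocytes bearing luciferase-reporter parasites were treated for a single generation at 37 C. Luminescence after adding detection reagent served as the growth measure.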
Cycloheximide cs = counter-screen for Shiga toxin inhibitors: cycloheximide protein synthesis inhibition | max response, % | cell reporter, cycloheximide protein synthesis inhibition counterscreen | 12% of 300,000 active; in the data active means max response mostly above about 13%, no sharp cut-off; inactive means mostly below about 14%; further: read at 38.3 µM for the half of the compounds with a filed dose
Pf growth 96h = P. falciparum growth inhibition at 96 hours; Potency, µM (highest dose often 28.7 µM), hits mostly inhibitors; 6.9% of 320,000 active; P. falciparum luciferase reporter growth, 96 h; active means well fitted inhibition curve with a large enough effect; inconclusive means small, poorly fitted or top-dose-only effect, or another doubt; inactive means no such curve, though single readings can be large or run the other way
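Delayed-death screen, second-generation endpoint: infected erythrocytes, 2% hematocrit, 0.05% parasitemia final; 96 hours at 37 C, 5% CO2; luciferase detection reagent; luminescence decrease equals reduced growth.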
NS1 inh = influenza NS1 inhibition; 0.4% of 270,000 active; Potency, µM (top dose mostly 46.1 µM); AID 2326; further: actives are rising curves; nearly all actives have a fitted effect of over 50% in size
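In this qHTS, NS1 from influenza A is expressed in budding yeast, where it slows growth. Cells are switched from glucose to 2% galactose medium (pH 6.0, -URA), treated with compound, and growth recovery is read at OD600.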
SARS PLpro yeast = blocks SARS-CoV papain-like protease in a yeast assay; AID 485353; S. cerevisiae expressing SARS-CoV PLpro, growth rescue; Potency, µM (doses to about 32.9 µM), actives largely listed as activators; 0.19% of 330,000 active; further: nearly all actives have a fitted effect of over 55% in size
Numbers stand for hits; i = inactive; ? = inconclusive; nt = no result shown; ! = not active in a repeat; [ ] = dose if it differs, or a comment. In the library only some 21% were active in any assay of this set; here they are far more common. Unless noted, the call rests on the fitted dose curve.

SMILES	Shiga toxin inh	Pf growth 48h	Cycloheximide cs	Pf growth 96h	NS1 inh	SARS PLpro yeast
Cc1ccc(-n2nc3c(c2NC(=O)c2cccs2)CS(=O)(=O)C3)c(C)c1	i	i	i	0.586µM	i	i
Cc1nn(-c2ccccc2)c(Cl)c1/C=N/NC(=O)c1ccccc1F	64.3	i	36.9	i	i	i
Cc1cc(Nc2ccccc2)n(-c2ccccc2)n1	i	i	i	i	i	i
CC1=NN(C(N)=S)C(=O)C1N=Nc1ccc(F)cc1 (stereo not drawn)	66	1.9µM	25	i	i	i
O=C1CCc2cc(NS(=O)(=O)c3cc(F)ccc3F)cc3c2N1CC3	nt	?	nt	i	nt	i
Fc1ccc(CN2C3=NCCN3c3ccccc32)cc1	i	i	i	i	i	i
Nc1ccccc1O.O.O=C(O)[C@H]1[O][Sb][O][C@H]1C(=O)O	nt	nt	nt	nt	i	nt
OCCN1CCN(CCOc2cccc(Cl)c2)CC1	i	i	i	1.65µM	i	i
CC(C)COC(=O)C1C(=O)CC(C)(O)C(C(=O)OCC(C)C)C1c1cccnc1 (stereo not drawn)	i	9.3µM	i	nt	i	i
O=C(Nc1cc(Cl)ccc1O)c1cc(-c2ccco2)on1	80	?	40	i	i	i
N#Cc1c(N)nc(N)nc1Nc1ccc(Br)cc1	90	i	41	i	i	i
Cc1cc(C)nc(-n2nc(C)c(Br)c2Nc2ccc(Br)cc2)n1	i	3.7µM	i	nt	i	i
CCOC(=O)CCCn1ncn2c(cc3occc32)c1=O	i	nt	55	?	i	i
CN(CCCC1CCCC1)C(=O)c1cc(COc2c(F)cccc2F)on1	i	i	i	?	i	i
CC1CCN(C(=O)c2cc(F)c(F)cc2Cl)CC1	i	i	i	i	i	i
CNS(=O)(=O)c1ccc2nc(NC(=O)/C=C/c3ccco3)sc2c1	i	i	i	i	nt	i
CCOC(=O)/C(=C\c1ccccc1)NC(=O)c1ccccc1	i	i	19	i	i	i
Cc1noc(C)c1C(=O)OC(C)C(=O)Nc1ccc(S(=O)(=O)NC(C)C)cc1 (stereo not drawn)	i	i	i	i	i	i
CCOc1ccccc1N(C(=O)Nc1ccc(Cl)cc1)C1=NC(C)CS1 (stereo not drawn)	82	i	25	i	i	i
COc1ccc([C@]23Cc4cc(OC)c(OC)cc4C(O2)c2c(cc(-c4ccccc4)oc2=O)O3)cc1	i	?	i	?	i	i[6.58 µM]
O=C(N/N=C/c1cn(-c2ccccc2)nc1-c1cccs1)c1ccc(Cl)cc1	i	?	i	?	i	i
CC1CCc2c(sc(/N=C/c3ccco3)c2C(N)=O)C1 (stereo not drawn)	74	i	38	i	i	i
CN1CCN(c2ccccc2NC(=O)c2c(F)cccc2F)CC1	i	?	i	3.7µM	nt	i
O=C(NCCc1ccccn1)c1ccc2nc(Cc3ccccc3F)oc2c1	105	i	62	i	i	i
COc1ccc(-c2cc(C(F)(F)F)n3ncc(C(=O)O)c3n2)cc1OC	i	i	24.7	i[5.75 µM]	i	i
SMILES	Shiga toxin inh	Pf growth 48h	Cycloheximide cs	Pf growth 96h	NS1 inh	SARS PLpro yeast
O=C(c1ccccc1)c1ccc2nc[nH]c2c1	i	i	i	nt	i	i
Cc1sc2nc(CN3CCCC3)nc(NCc3ccncc3)c2c1C	i	?	i	?	nt	i
O=C1N(CCCN2C(=O)C3(OCCO3)c3ccccc32)c2ccccc2C12OCCO2	i	?	i	8.28µM	i	i
O=C(Nc1cc(N2CCCCC2)ncn1)c1ccccc1	54.4	i	28.7	i	i	i
CCCOc1ccc(C(=O)CCC(=O)OCC(=O)N2CC(=O)Nc3ccccc32)cc1	i	nt	32.5	i	i	i
CCc1ccc(NC(=O)CSc2nc3ncc(Br)cc3[nH]2)cc1	i	i	i	i	i	i
CC(Oc1ccccc1)C(=O)Nc1ccc(NC(=O)c2ccccc2)cc1 (stereo not drawn)	i	?	i	i	i	i
C/C(CC(=O)Nc1ccc(F)cc1)=N\NC(=O)Cc1csc(N)n1	i	i	i	i	i	i
COc1cc(NC(=O)CSc2nc3ccccc3cc2Cc2ccccc2)cc(OC)c1	i	12µM	i	?	i	i
CCOC(=O)c1[nH]c2c(c1C)C(=O)CC(c1ccc(OCC)c(OC)c1)C2 (stereo not drawn)	i	nt	i	i	i	i
Cc1occc1C(=O)N/N=C/c1ccc(OCc2ccccc2)cc1	63	?	45	10µM	i	i
O=C(CNC(=O)C1CCCCC1)OCC(=O)c1ccc(Br)cc1	56.3	i	41.0	i	i	i
C=CCNc1nc(Nc2ccccc2F)nc(OCC)n1	123	i	47	i	nt	i
O=c1oc2cc(O)ccc2c2c1CCCC2	i	i	i	i	i	i
COc1ccc(CCNC(=O)c2cc3sc(Cl)cc3n2C)cc1OC	i	i	i	9.3µM	i	i
CCN(CC(=O)NC(C)C)C(=O)[C@H](C)NC(=O)c1ccc(Br)cc1	i	i	i	i	nt	i
Cc1ccc(/C=N/N2CCN(Cc3ccccc3)CC2)s1	70.0	i	50.6	i	?	i
Cc1cc(C)[n+]2n1C(=O)C(c1ccccc1)=C2[O-]	i	i	32.8!	i	i	i
COC(=O)c1ccccc1NC(=S)NC(C)=O	i	i	i	i[1.15 µM]	i	i
CCOC(=O)c1c(NC(=O)c2ccn(CC)n2)sc2c1CCCC2	i	10µM	i	nt	i	i
COc1ccccc1-c1noc(-c2cc(OC)c(OC)c(OC)c2)n1	i	i	i	?	i	i
Cc1ccc(S(=O)(=O)N2CCN(C(=O)/C=C/c3ccco3)CC2)cc1	i	6.6µM	i	1.9µM	i	i
O=C(NCCN1CCOCC1)c1cc(-c2ccc(Cl)cc2Cl)on1	50.2	i	20.2	i	i	i
COc1cc2c(cc1OC)C(C)N(C(=O)c1cc3c(s1)-c1c(C)cccc1OC3)CC2 (stereo not drawn)	i	?	i	?	i	i
COc1ccc(-c2csc(-c3cccs3)n2)c(OC)c1	70	i	34	i	nt	i
SMILES	Shiga toxin inh	Pf growth 48h	Cycloheximide cs	Pf growth 96h	NS1 inh	SARS PLpro yeast
C/C(=N\NC(=O)CNC(=O)c1ccccc1Br)c1ccco1	i	i	i	i	i	i
CC(C)(C)NS(=O)(=O)c1ccc(CCC(=O)NCc2cccnc2)cc1	i	nt	i	i	i	i
CCCCSc1n[nH]c(N)n1	i	i	i	i	i	i
NCCCCCCNc1nc2c(N)ncnc2n1[C@@H]1O[C@@H]2COP(=O)(O)O[C@H]2[C@H]1O	i	nt	i	nt	nt	nt
Cc1nc2c3cnn(-c4ccc(C)c(C)c4)c3ncn2n1	70	i	29	i	i	i
CC(=O)c1ccc(S(=O)(=O)N2CCNC(=O)C2)cc1	nt	nt	nt	nt	nt	i
Cn1c(C(=O)N2CCOCC2)cc2c(=O)n3ccccc3nc21	i	i	i	i	i	i
COC(=O)C(C(=O)NCC1CCCO1)C1CCCC1 (stereo not drawn)	i	nt	i	i	i	i
COc1ccccc1CCc1nnc(CCC(=O)NCC(C)Oc2cccnc2)o1 (stereo not drawn)	i	i	i	16.5µM	i	i
O=c1c(Cl)c(N2CCN(c3ccccc3)CC2)cnn1C12CC3CC(CC(C3)C1)C2	i	?	i	?	i	i
O=C(Nc1ccc(N2CCCC2)cc1)c1ccc(Br)cc1	i	13µM	12	i	i	i

High-throughput results: PubChem, National Center for Advancing Translational Sciences (NCATS)
